PLC-beta3 inh = blocks human PLC-beta3 enzyme activity; inhibition, % at 12.2 µM; 370,000 tested, 0.18% active; Purified PLC-beta3, fluorogenic substrate, fluorescence; AID 720704; in the data active = inhibition above about 11%;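 note: 0% = median of compound wells on plate and 100% = full blocker control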
NPR2 activator = GC-B (human) receptor activation. P20594. HEK293-GC-B cells, CNP EC30, cGMP TR-FRET; 0% at EC30 CNP, 100% saturating CNP. activation, % at 10 µM. 370,000 tested, 0.11% active. AID 1920062;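 active = activation at 10 µM reaching about 35% in either raw or pattern-adjusted values, limit read from the data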
Target sequence (P20594 whole entry, looked up): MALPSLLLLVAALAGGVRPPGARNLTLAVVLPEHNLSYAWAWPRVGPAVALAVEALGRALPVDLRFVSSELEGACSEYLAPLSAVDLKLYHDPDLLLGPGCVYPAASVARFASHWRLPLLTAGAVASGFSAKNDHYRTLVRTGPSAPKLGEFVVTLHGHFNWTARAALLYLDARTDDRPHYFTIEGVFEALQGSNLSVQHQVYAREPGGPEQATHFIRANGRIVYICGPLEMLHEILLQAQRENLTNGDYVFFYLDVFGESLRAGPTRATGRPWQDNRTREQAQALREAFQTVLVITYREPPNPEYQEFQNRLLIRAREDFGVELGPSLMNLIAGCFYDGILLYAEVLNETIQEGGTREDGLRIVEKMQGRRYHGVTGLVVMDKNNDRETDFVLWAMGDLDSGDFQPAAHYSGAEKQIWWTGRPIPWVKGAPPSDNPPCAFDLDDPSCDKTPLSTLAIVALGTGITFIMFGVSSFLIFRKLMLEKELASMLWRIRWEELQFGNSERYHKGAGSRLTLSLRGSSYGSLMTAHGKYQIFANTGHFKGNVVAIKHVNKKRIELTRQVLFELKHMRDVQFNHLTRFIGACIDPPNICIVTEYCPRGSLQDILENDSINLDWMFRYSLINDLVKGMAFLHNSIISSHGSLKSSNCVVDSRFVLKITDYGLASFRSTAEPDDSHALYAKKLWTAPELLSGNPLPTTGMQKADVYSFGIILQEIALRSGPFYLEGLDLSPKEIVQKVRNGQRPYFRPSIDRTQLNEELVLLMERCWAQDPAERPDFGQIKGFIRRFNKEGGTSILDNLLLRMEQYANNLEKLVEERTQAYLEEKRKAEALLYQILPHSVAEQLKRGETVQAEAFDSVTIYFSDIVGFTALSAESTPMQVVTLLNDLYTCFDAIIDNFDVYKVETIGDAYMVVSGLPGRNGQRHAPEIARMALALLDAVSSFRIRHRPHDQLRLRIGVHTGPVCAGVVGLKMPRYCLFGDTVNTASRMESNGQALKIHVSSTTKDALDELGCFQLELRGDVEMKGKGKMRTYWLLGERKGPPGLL
PfM18AAP inh = blocks P. falciparum M18 aspartyl aminopeptidase. 290,000 tested, 1.2% active. inhibition, % at 7.35 µM. recombinant PfM18AAP, H-Glu-NHMec fluorogenic cleavage. AID 1822;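 active = inhibition above the campaign mean inhibition over all tested compounds plus 3 SD, cut at about 28% in these data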;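 note: 0% = plate median of test compound wells and 100% = 2 mM ZnCl2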
PLCg1 inh = PLC-gamma1 (human) inhibition, primary screen. P19174. purified PLC-gamma1, fluorogenic substrate, fluorescence. inhibition, % at 12.2 µM. 370,000 tested, 0.84% active; in the data active = inhibition above about 9.5%
NPR1 activator = GC-A (human) enzyme activation | AID 1671463 | HEK293 GC-A cells, cGMP TR-FRET, EC30 ANP; 0% at EC30 ANP, 100% saturating ANP | activation, % at 10 µM | 370,000 tested, 0.14% active | P16066; in the data active = activation above about 40%
Rce1 inh = blocks yeast Ras-converting enzyme | yeast membranes, quenched prenylated peptide cleavage fluorescence | calls only | 290,000 tested, 0.27% active | AID 2563;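 active = fall in fluorescence gain of 50% or more versus controls, with final raw signal at or below 3038400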;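 note: plate controls were neutral control wells for no effect and wells lacking membranes for full effect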
* marks the source's active call; other numbers are inactive results; i = inactive; nt = no result given; + = active, no number. The list is not random: actives were taken first. Their share in the collection is about 2.2%.

SMILES	PLC-beta3 inh	NPR2 activator	PfM18AAP inh	PLCg1 inh	NPR1 activator	Rce1 inh
N#CCC[C@H]1CC[C@]2(CCCN(c3ccccc3)C2)O1	-3	6	nt	1	5	nt
CCCNc1nc2c(c(=O)n(C)c(=O)n2C)n1Cc1ccc(F)cc1	5	41*	-11	4	33	i
S=c1[nH]nc(COc2ccccc2)n1/N=C/c1ccco1	-3	2	28*	-3	0	i
CCOC(=O)N1CCN(C(=O)CN(c2cccc(OC)c2)S(C)(=O)=O)CC1	0	6	13	0	-4	i
COc1ccc(S(=O)(=O)Nc2cc(Sc3ncn[nH]3)c(O)c3ccccc23)cc1	-10	-7	50*	9	3	nt
CC(=O)Nc1cc(C(C)(C)C)c(O)c(C(C)(C)C)c1	4	5	31*	5	5	i
Cc1ccc(CNC(=O)c2cc(C3CC3)nc3c2cnn3C(C)C)cc1	-18	50*	nt	-11	40*	nt
CCN(CCNC(=O)c1cccc(N2CCCC2=O)c1)c1ccccc1	4	-3	-1	3	2	nt
Cn1cccc1C=NNC(=O)c1cc(-c2ccc(Cl)cc2)n[nH]1	-20	-9	nt	-7	4	nt
O=[N+]([O-])c1ccc(-c2cn3nc(-c4ccccc4)c(-c4ccccc4)nc3n2)cc1	-19	11	30*	-11	0	i
COc1cc(NC(=O)C2CCCN(S(=O)(=O)c3ccccc3[N+](=O)[O-])C2)cc(OC)c1 (stereo not given)	0	-4	nt	7	-8	nt
Cc1nc(SCC(C)C)[nH]c(=O)c1Cc1ccccc1	-1	6	-4	-1	0	i
COC(=O)c1c(-c2ccc(C(C)(C)C)cc2)csc1NC(=O)C1C2CCC(O2)C1C(=O)O (stereo not given)	-1	6	28*	-3	5	i
COc1ccc(N2CC(C(=O)Nc3cccc(OC(C)C)c3)CC2=O)cc1 (stereo not given)	-8	-3	-5	1	-5	i
COC(=O)[C@]12C[C@H](CC(=O)N3CCSCC3)C(=O)N(Cc3ccccc3)C1=C[C@H](C(C)(C)C)O[C@@H]2C	0	-8	nt	1	-9	nt
CCCN(CCC)CCNC(=O)c1cc2c(-c3ccc(Cl)cc3)nn(C)c2s1	-101	-6	-4	-68	-8	+
Cc1ccc(S(=O)(=O)N2CCCC(C(=O)NCCN3CCC(Cc4ccccc4)CC3)C2)cc1 (stereo not given)	-1	-2	nt	1	-10	nt
O=C(Nn1c(O)c(C=C2N=c3ccccc3=N2)sc1=S)c1ccc(Cl)cc1	-12	0	25	-11	3	i
CCN(CC)CCN(Cc1cc2cc3c(cc2[nH]c1=O)OCO3)C(=S)NCc1ccco1	-53	1	0	-35	2	+
O=C(CSc1nc2ccccc2o1)c1cc2ccccc2oc1=O	i	-1	12	i	0	nt
C=CC[C@@H](CC(=O)N(CCO)Cc1ccccc1)C(=O)N[C@H](COC(=O)[C@@H](CC=C)Cc1ccc(F)cc1)c1ccccc1	-1	-6	nt	6	-9	nt
O=C(O)c1ccc2ncsc2c1	-5	5	62*	2	-1	i
Cc1cccc(C(=O)N/N=C/c2ccc(OC3CSC3)cc2)c1	-2	-4	0	0	-4	i
CCCCOc1cccc(C(=O)NCCc2ccccc2-c2ccccc2CCC(=O)NCc2ccccc2)c1	1	0	nt	0	0	nt
CC(=Nc1cccc(O)c1)c1sc2ccccc2c1O	-16	-1	31*	-14	0	i
SMILES	PLC-beta3 inh	NPR2 activator	PfM18AAP inh	PLCg1 inh	NPR1 activator	Rce1 inh
COc1ccc2c(c1)Sc1ccc(Cl)cc1N2	-41	-20	nt	-27	-17	nt
O=C(O)c1cc(S(=O)(=O)Nc2ccc3oc(=O)sc3c2)ccc1O	-3	3	51*	0	0	i
ClCc1nnc(-c2cc3c(s2)CCCC3)o1	-5	2	3	2	54*	i
COc1ccc(C(=O)CC(c2ccccc2)C2C(=O)CCCC2=O)cc1 (stereo not given)	-4	1	31*	-2	1	i
CCOC(=O)c1nnn2c1nc(N1CCOCC1)c1ccccc12	-3	6	0	2	1	+
CCN(C[C@H]1[C@@H](c2ccc(C3=CCCC3)cc2)[C@H](CO)N1C(=O)c1cccnc1)S(=O)(=O)c1ccccc1[N+](=O)[O-]	0	-3	nt	0	-5	nt
Cc1nc2ccccc2nc1OCc1ccccc1	4	-11	-1	1	2	i
C=CCOC(=O)C1=C(C)NC(=S)NC1/C=C/c1ccccc1 (stereo not given)	-11	-2	6	3	43*	i
CCN1CCN(CC(=O)NC2CCCCC2)C(=O)C1=O	7	-3	3	7	-2	i
CC1=C(C(=O)OCc2ccccc2)C(/C=C/c2ccccc2)NC(=S)N1 (stereo not given)	-15	-4	4	4	39	i
CCN(Cc1ccccc1)S(=O)(=O)c1ccc(C(=O)N(CCCN(C)C)c2nc3cc(C)cc(C)c3s2)cc1	-6	2	nt	3	-5	+
O=C(Nc1ccccc1F)O[C@@H]1CC[C@@]23CCCN2C(=O)CCC[C@H]3C1	1	0	nt	-4	-1	nt
Cc1ccc(S(=O)(=O)CCC(=O)c2ccc(F)cc2)cc1	-5	-3	-90	-1	71*	i
CN=c1scc(C)n1/N=C/c1cc(Br)c(O)c(OC)c1	-79	-2	28*	-54	-5	i
Oc1c(C=C2N=c3ccccc3=N2)sc(=S)n1-c1ccc2ccccc2c1	-12	-3	7	-6	-3	i
OC1CCN(Cc2ccc3ccccc3c2)CC1	-3	6	1	0	-1	i
Cc1sc(NC(=O)c2cccc(N3C(=O)CCC3=O)c2)nc1-c1ccccc1	-98	-7	nt	-52	77*	i
CCOc1cc(/C=C2/C(=O)ON=C2C)ccc1OCc1ccc(F)cc1	1	35*	8	-1	42*	i
Cn1cccc1C(=O)N1CCN(S(=O)(=O)c2cccc3ccccc23)CC1	0	-5	nt	-2	-4	nt
Cc1ccc2c(c1)N(S(=O)(=O)c1ccc(CN3C(=O)c4cccnc4C3=O)s1)CCO2	-4	-3	3	12*	-1	i
COc1ccc(-n2nc(C(=O)NCC(=O)N3CCC(C)CC3)c3ccccc3c2=O)cc1	-85	0	-17	-54	2	+
COCCN1Cc2cccc(C(=O)NCc3ccc4c(c3)OCO4)c2C1=O	2	5	29*	-1	7	i
FC(F)(F)c1cc(Oc2ccccc2)ncc1-c1nnc(-c2ccccc2Cl)o1	-14	-3	-14	-6	4	+

Screens from PubChem BioAssay.
